According to PubChem BioAssay AID1159580 (chemical genetic matrix, 2015):
Screen size: about 5,500 compounds; about 2,000 (36%) were called active. Another 18% or so got no clear call; they are omitted. The list shows a part of the results. Unmarked numbers belong to inactive results. No stated cut-off is given here; in the data, active means normalized growth mostly below about 0.91 (no sharp cut-off); inconclusive means no clear call, values can overlap the other calls; inactive means mostly above about 0.92.

Experiment: chemical genetic growth profiling, strain panel (AID 1159580);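 further: tested at 20 µM; growth read once vehicle control cultures reached saturation at 30 °C; 1 = growth at the plate median or of vehicle wells; lower values mean less growth of the strain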
Settings: growth OD

**Q.** With `CC[C@@H](C(=O)O)[C@@H]1O[C@@H]([C@@H](C)[C@H](O)[C@H](C)C(=O)[C@H](CC)[C@H]2O[C@]3(C=C[C@@H](O)[C@]4(CC[C@@](C)(C5CC[C@](O)(CC)[C@H](C)O5)O4)O3)[C@H](C)C[C@@H]2C)[C@@H](C)C[C@H]1C` (stereo partly specified) as the compound, how does the normalized growth (S. cerevisiae deletion strains, locus YAL013W, strain DEP1, hits give low values) read?
**A.** 0.858 (active)

**Q.** What about the normalized growth (S. cerevisiae deletion strains, locus YBR021W, strain FUR4, hits give low values) of the same compound?
**A.** 0.168 (active)

**Q.** And the normalized growth (S. cerevisiae deletion strains, locus YBR229C, strain ROT2, hits give low values)?
**A.** 0.405 (active)

**Q.** What about the normalized growth (S. cerevisiae deletion strains, locus YCL029C, strain bik1, hits give low values) of the same compound?
**A.** 0.559 (active)

**Q.** And the normalized growth (S. cerevisiae deletion strains, locus YDL035C, strain GPR1, hits give low values)?
**A.** 0.478 (active)

**Q.** What about the normalized growth (S. cerevisiae deletion strains, locus YDL074C, strain BRE1, hits give low values) of the same compound?
**A.** 0.412 (active)

**Q.** And the normalized growth (S. cerevisiae deletion strains, locus YDL101C, strain DUN1, hits give low values)?
**A.** 0.214 (active)

**Q.** And the normalized growth (S. cerevisiae deletion strains, locus YDL134C, strain PPH21, hits give low values)?
**A.** 0.313 (active)

**Q.** What about the normalized growth (S. cerevisiae deletion strains, locus YDL185W, strain tfp1, hits give low values) of the same compound?
**A.** 0.993

**Q.** And the normalized growth (S. cerevisiae deletion strains, locus YDL192W, strain arf1, hits give low values)?
**A.** 0.0725 (active)

**Q.** And the normalized growth (S. cerevisiae deletion strains, locus YDR101C, strain arx1, hits give low values)?
**A.** 0.569 (active)

**Q.** What about the normalized growth (S. cerevisiae deletion strains, locus YDR150W, strain NUM1, hits give low values) of the same compound?
**A.** 0.426 (active)

**Q.** And the normalized growth (S. cerevisiae deletion strains, locus YDR162C, strain NBP2, hits give low values)?
**A.** 0.0697 (active)

**Q.** And the normalized growth (S. cerevisiae deletion strains, locus YDR318W, strain mcm21, hits give low values)?
**A.** 0.224 (active)

**Q.** And the normalized growth (S. cerevisiae deletion strains, locus YDR388W, hits give low values)?
**A.** 0.117 (active)

**Q.** And the normalized growth (S. cerevisiae deletion strains, locus YDR502C, strain sam2, hits give low values)?
**A.** 0.317 (active)

**Q.** What about the normalized growth (S. cerevisiae deletion strains, locus YEL061C, strain CIN8, hits give low values) of the same compound?
**A.** 0.724 (active)

**Q.** What about the normalized growth (S. cerevisiae deletion strains, locus YER110C, hits give low values) of the same compound?
**A.** 0.861 (active)

**Q.** What about the normalized growth (S. cerevisiae deletion strains, locus YER155C, strain BEM2, hits give low values) of the same compound?
**A.** 0.796 (active)

**Q.** And the normalized growth (S. cerevisiae deletion strains, locus YER167W, strain BCK2, hits give low values)?
**A.** 0.294 (active)

**Q.** And the normalized growth (S. cerevisiae deletion strains, locus YGL078C, strain dbp3, hits give low values)?
**A.** 0.378 (active)

**Q.** What about the normalized growth (S. cerevisiae deletion strains, locus YGL086W, strain mad1, hits give low values) of the same compound?
**A.** 0.331 (active)

**Q.** And the normalized growth (S. cerevisiae deletion strains, locus YGL248W, strain PDE1, hits give low values)?
**A.** 0.282 (active)

**Q.** What about the normalized growth (S. cerevisiae deletion strains, locus YGR078C, strain PAC10, hits give low values) of the same compound?
**A.** 0.621 (active)

**Q.** And the normalized growth (S. cerevisiae deletion strains, locus YGR135W, strain pre9, hits give low values)?
**A.** 0.781 (active)

**Q.** And the normalized growth (S. cerevisiae deletion strains, locus YGR229C, strain SMI1, hits give low values)?
**A.** 0.15 (active)

**Q.** And the normalized growth (S. cerevisiae deletion strains, locus YGR252W, strain gcn5, hits give low values)?
**A.** 0.312 (active)

**Q.** And the normalized growth (S. cerevisiae deletion strains, locus YHR030C, strain SLT2, hits give low values)?
**A.** 0.142 (active)

**Q.** What about the normalized growth (S. cerevisiae deletion strains, locus YHR079C, strain IRE1 (second series), hits give low values) of the same compound?
**A.** 0.39 (active)

**Q.** What about the normalized growth (S. cerevisiae deletion strains, locus YHR094C, strain hxt1, hits give low values) of the same compound?
**A.** 0.278 (active)

**Q.** What about the normalized growth (S. cerevisiae deletion strains, locus YHR129C, strain ARP1, hits give low values) of the same compound?
**A.** 0.209 (active)

**Q.** And the normalized growth (S. cerevisiae deletion strains, locus YHR200W, strain rpn10, hits give low values)?
**A.** 0.691 (active)

**Q.** And the normalized growth (S. cerevisiae deletion strains, locus YIL066C, strain RNR3, hits give low values)?
**A.** 0.385 (active)

**Q.** What about the normalized growth (S. cerevisiae deletion strains, locus YIL073C, strain SPO22, hits give low values) of the same compound?
**A.** 0.127 (active)

**Q.** And the normalized growth (S. cerevisiae deletion strains, locus YIL125W, strain kgd1, hits give low values)?
**A.** 0.12 (active)

**Q.** And the normalized growth (S. cerevisiae deletion strains, locus YIR030C, strain dcg1, hits give low values)?
**A.** 0.461 (active)

**Q.** What about the normalized growth (S. cerevisiae deletion strains, locus YJL095W, strain BCK1, hits give low values) of the same compound?
**A.** 0.232 (active)

**Q.** What about the normalized growth (S. cerevisiae deletion strains, locus YJL134W, strain LCB3, hits give low values) of the same compound?
**A.** 0.244 (active)

**Q.** What about the normalized growth (S. cerevisiae deletion strains, locus YJL168C, strain set2, hits give low values) of the same compound?
**A.** 0.448 (active)

**Q.** What about the normalized growth (S. cerevisiae deletion strains, locus YJL187C, strain SWE1 (second series), hits give low values) of the same compound?
**A.** 0.287 (active)

**Q.** And the normalized growth (S. cerevisiae deletion strains, locus YJR043C, strain POL32, hits give low values)?
**A.** 0.552 (active)

**Q.** What about the normalized growth (S. cerevisiae deletion strains, locus YJR075W, strain HOC1, hits give low values) of the same compound?
**A.** 0.6 (active)

**Q.** What about the normalized growth (S. cerevisiae deletion strains, locus YKL009W, strain mrt4, hits give low values) of the same compound?
**A.** 0.874 (active)

**Q.** What about the normalized growth (S. cerevisiae deletion strains, locus YKL068W, hits give low values) of the same compound?
**A.** 0.257 (active)

**Q.** What about the normalized growth (S. cerevisiae deletion strains, locus YKL085W, strain MDH1 (second series), hits give low values) of the same compound?
**A.** 0.164 (active)

**Q.** What about the normalized growth (S. cerevisiae deletion strains, locus YKL085W, strain MDH1, hits give low values) of the same compound?
**A.** 0.164 (active)

**Q.** What about the normalized growth (S. cerevisiae deletion strains, locus YKL190W, strain CNB1, hits give low values) of the same compound?
**A.** 0.295 (active)

**Q.** And the normalized growth (S. cerevisiae deletion strains, locus YKR001C, strain vps1, hits give low values)?
**A.** 0.0696 (active)

**Q.** And the normalized growth (S. cerevisiae deletion strains, locus YLR039C, strain RIC1, hits give low values)?
**A.** 0.115 (active)

**Q.** And the normalized growth (S. cerevisiae deletion strains, locus YLR058C, strain SHM2, hits give low values)?
**A.** 0.432 (active)

**Q.** And the normalized growth (S. cerevisiae deletion strains, locus YLR102C, strain apc9, hits give low values)?
**A.** 0.431 (active)

**Q.** What about the normalized growth (S. cerevisiae deletion strains, locus YLR262C, strain YPT6, hits give low values) of the same compound?
**A.** 0.125 (active)

**Q.** What about the normalized growth (S. cerevisiae deletion strains, locus YLR268W, strain sec22, hits give low values) of the same compound?
**A.** 0.291 (active)

**Q.** And the normalized growth (S. cerevisiae deletion strains, locus YLR330W, strain CHS5, hits give low values)?
**A.** 0.237 (active)

**Q.** And the normalized growth (S. cerevisiae deletion strains, locus YLR342W, strain FKS1 (second series), hits give low values)?
**A.** 0.2 (active)

**Q.** And the normalized growth (S. cerevisiae deletion strains, locus YLR371W, strain rom2, hits give low values)?
**A.** 0.147 (active)

**Q.** What about the normalized growth (S. cerevisiae deletion strains, locus YLR418C, strain cdc73, hits give low values) of the same compound?
**A.** 0.162 (active)

**Q.** What about the normalized growth (S. cerevisiae deletion strains, locus YML016C, strain PPZ1, hits give low values) of the same compound?
**A.** 0.402 (active)

**Q.** And the normalized growth (S. cerevisiae deletion strains, locus YML032C, strain rad52, hits give low values)?
**A.** 0.586 (active)

**Q.** And the normalized growth (S. cerevisiae deletion strains, locus YML124C, strain tub3, hits give low values)?
**A.** 0.385 (active)

**Q.** What about the normalized growth (S. cerevisiae deletion strains, locus YMR078C, strain ctf18, hits give low values) of the same compound?
**A.** 0.857 (active)

**Q.** What about the normalized growth (S. cerevisiae deletion strains, locus YMR223W, strain ubp8, hits give low values) of the same compound?
**A.** 0.465 (active)

**Q.** What about the normalized growth (S. cerevisiae deletion strains, locus YMR263W, strain SAP30, hits give low values) of the same compound?
**A.** 0.763 (active)

**Q.** What about the normalized growth (S. cerevisiae deletion strains, locus YMR307W, strain GAS1, hits give low values) of the same compound?
**A.** 0.129 (active)

**Q.** What about the normalized growth (S. cerevisiae deletion strains, locus YNL067W, strain RPL9B, hits give low values) of the same compound?
**A.** 0.629 (active)

**Q.** What about the normalized growth (S. cerevisiae deletion strains, locus YNL128W, strain TEP1, hits give low values) of the same compound?
**A.** 0.377 (active)

**Q.** And the normalized growth (S. cerevisiae deletion strains, locus YNL153C, strain GIM3, hits give low values)?
**A.** 0.31 (active)

**Q.** What about the normalized growth (S. cerevisiae deletion strains, locus YNL233W, strain BNI4, hits give low values) of the same compound?
**A.** 0.2 (active)

**Q.** And the normalized growth (S. cerevisiae deletion strains, locus YNL250W, strain rad50, hits give low values)?
**A.** 0.262 (active)

**Q.** And the normalized growth (S. cerevisiae deletion strains, locus YNL271C, strain bni1, hits give low values)?
**A.** 0.119 (active)

**Q.** What about the normalized growth (S. cerevisiae deletion strains, locus YNL298W, strain CLA4, hits give low values) of the same compound?
**A.** 0.111 (active)

**Q.** What about the normalized growth (S. cerevisiae deletion strains, locus YNL307C, strain MCK1, hits give low values) of the same compound?
**A.** 0.229 (active)

**Q.** And the normalized growth (S. cerevisiae deletion strains, locus YNL322C, strain KRE1, hits give low values)?
**A.** 0.262 (active)

**Q.** And the normalized growth (S. cerevisiae deletion strains, locus YNR052C, strain pop2, hits give low values)?
**A.** 0.241 (active)

**Q.** What about the normalized growth (S. cerevisiae deletion strains, locus YOL006C, strain TOP1, hits give low values) of the same compound?
**A.** 0.107 (active)

**Q.** What about the normalized growth (S. cerevisiae deletion strains, locus YOL012C, strain htz1) of the same compound?
**A.** 0.22

**Q.** And the normalized growth (S. cerevisiae deletion strains, locus YOL147C, strain pex11, hits give low values)?
**A.** 0.338 (active)

**Q.** What about the normalized growth (S. cerevisiae deletion strains, locus YOR061W, strain CKA2, hits give low values) of the same compound?
**A.** 0.0978 (active)

**Q.** What about the normalized growth (S. cerevisiae deletion strains, locus YOR069W, strain VPS5, hits give low values) of the same compound?
**A.** 0.14 (active)

**Q.** What about the normalized growth (S. cerevisiae deletion strains, locus YOR136W, strain idh2, hits give low values) of the same compound?
**A.** 0.248 (active)

**Q.** What about the normalized growth (S. cerevisiae deletion strains, locus YOR144C, strain elg1, hits give low values) of the same compound?
**A.** 0.425 (active)

**Q.** What about the normalized growth (S. cerevisiae deletion strains, locus YOR184W, strain ser1, hits give low values) of the same compound?
**A.** 0.335 (active)

**Q.** And the normalized growth (S. cerevisiae deletion strains, locus YOR316C, strain cot1, hits give low values)?
**A.** 0.377 (active)

**Q.** And the normalized growth (S. cerevisiae deletion strains, locus YPL055C, strain LGE1, hits give low values)?
**A.** 0.174 (active)

**Q.** What about the normalized growth (S. cerevisiae deletion strains, locus YPL241C, strain CIN2, hits give low values) of the same compound?
**A.** 0.648 (active)

**Q.** What about the normalized growth (S. cerevisiae deletion strains, locus YPR119W, strain clb2, hits give low values) of the same compound?
**A.** 0.623 (active)

**Q.** And the normalized growth (S. cerevisiae deletion strains, locus YPR141C, strain kar3, hits give low values)?
**A.** 0.383 (active)

**Q.** What about the normalized growth (S. cerevisiae deletion strains, locus YPR163C, strain tif3, hits give low values) of the same compound?
**A.** 0.134 (active)

**Q.** And the normalized growth (S. cerevisiae deletion strains, locus YPR167C, strain met16, hits give low values)?
**A.** 0.427 (active)

**Q.** What about the normalized growth (S. cerevisiae deletion strains, strain wtn01, hits give low values) of the same compound?
**A.** 0.245 (active)

**Q.** And the normalized growth (S. cerevisiae strains, strain wild type, hits give low values)?
**A.** 0.27 (active)
